This note sets out measurements from PubChem BioAssay (NCI).

Compounds without any hit were thinned out: in the full panel of roughly 79,000, 15% have a hit. Values without a mark were called inactive. The source made the active and inactive calls. Rule as the data show it: active = growth inhibition above about 70%; inactive = the rest.

The first assay is described as follows: NCI Yeast Anticancer Drug Screen. Data for the rad50 strain (AID 155).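 Also: 0% = growth of vehicle-only cultures of the same strain.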 The note with it: S. cerevisiae rad50 strain growth inhibition; at 50.0 µM; active compounds read high. Summed up:
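Vehicle-treated cultures provide the reference for the growth inhibition reported for compound-exposed, repair-deficient yeast.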
For `CCCCCCCCCCS(=O)(=O)Nc1ccc(C(=O)NN)cc1`, the growth inhibition is 92.6% (active).

`ON(C(=Nc1ccc(Cl)cc1)c1ccccc1)c1ccccc1`: the growth inhibition was 98% (active).

Consider `Cc1ccc(-c2c(N)[n+]([O-])c3ccccc3[n+]2[O-])cc1`, for which the growth inhibition is 99.3% (active).

On to `NC(=O)C12OC3CC(CC(C3)O1)O2`, for which the growth inhibition is 5.95%.

As to `C=C(C)[P+](C)(c1ccccc1)c1ccccc1`, the growth inhibition is 72.7% (active).

Consider `CCC(C)SC1SCC2C(=O)N(C)C3(CC3C)C(=O)OCC(NC(=O)c3nc4ccccc4cc3O)C(=O)NC(C)C(=O)N(C)C1C(=O)N(C)C1(CC1C)C(=O)OCC(NC(=O)c1nc3ccccc3cc1O)C(=O)NC(C)C(=O)N2C` (stereo not given), for which the growth inhibition was 89.7% (active).

Turning to `COc1ccc2ccc(=O)oc2c1CC=C(C)C`, the growth inhibition is 46.5%.

As to `O=c1ccn(C2OC(COC(c3ccccc3)(c3ccccc3)c3ccccc3)C(O)C2O)c(=O)[nH]1` (stereo not given), the growth inhibition was 90.8% (active).

For the compound `O=C1C(=O)C(Cc2ccccc2)(c2ccccc2)C(=O)N1c1ccccc1` (stereo not given), the growth inhibition was 68.2%.

As to `CCC(O)C(O)(c1ccccc1)c1nc2ccccc2s1` (stereo not given), the growth inhibition was 6.75%.

For the compound `c1ccc(-n2ncc3ccc4cccn4c32)cc1`, the growth inhibition was 63.9%.

As for `O=C(c1ccc([N+](=O)[O-])cc1)C(Br)C(Br)c1ccnc2ccccc12` (stereo not given), the growth inhibition is 98.2% (active).

As for `[Cl][Sn]1([Cl])[CH2]CC[CH2][Sn]([Cl])([Cl])[CH2]CC[CH2][Sn]([Cl])([Cl])[CH2]CC[CH2][Sn]([Cl])([Cl])[CH2]CC[CH2]1`, the growth inhibition was 54.3%.

On to `Nc1ccc(O)c(=O)cc1`, for which the growth inhibition is 50.2%.

Take `CC(C)c1cc(C(=O)[O-])c(O)c(C(C)C)c1.CC(C)c1cc(C(=O)[O-])c(O)c(C(C)C)c1.CC(C)c1cc(C(=O)[O-])c(O)c(C(C)C)c1.CC(C)c1cc(C(=O)[O-])c(O)c(C(C)C)c1.CC(C)c1cc(C(=O)[O-])c(O)c(C(C)C)c1.CC(C)c1cc(C(=O)[O-])c(O)c(C(C)C)c1.[Cu+2].[Mn+2].[Mn+2]`: the growth inhibition is 43.5%.

`CC1=C(C(=O)Nc2cccc(C(F)(F)F)c2)C(c2ccccc2F)C(C(=O)Nc2cccc(C(F)(F)F)c2)=C(C)N1`: the growth inhibition is 78.4% (active).

For `O=C(c1ccccc1)C(C(=O)c1ccccc1)c1ccc2ccccc2n1`, the growth inhibition was 19.2%.

On to `NC(=S)N1N=C2c3ccccc3CC[C@H]2[C@@H]1c1cccs1`, for which the growth inhibition was 59.6%.

Turning to `O=CC(O)CN1CCCC1` (stereo not given), the growth inhibition is 49.6%.

Take `CCCCCN(CCCCC)CC(C)(C)C(O)c1ccc(OC)c2ccccc12` (stereo not given): the growth inhibition is 51.9%.

As for `CSC(=S)n1nc(-c2cccs2)c(N=Nc2ccccc2)c1C(F)(F)F`, the growth inhibition was 93% (active).

As to `CC(O)C1CCCC[N+]1(C)C` (stereo not given), the growth inhibition was 0.05%.

In the case of `CCCCCCCCCCCC(=O)N(CCOC(=O)c1ccco1)CCOC(=O)c1ccco1`, the growth inhibition is 99% (active).

Take `CCOC(=O)NC(=S)Nc1ccsc1`: the growth inhibition is 15.6%.

Turning to `O=C(O)c1ccc(C(O)(c2ccccc2)c2ccccc2)cc1`, the growth inhibition was 63.4%.

For `N#CSCCSCc1ccc(Cl)cc1`, the growth inhibition was 99.2% (active).

On to `CN(/N=C\c1ccc(Cl)cc1)C(c1ccc(Cl)cc1)N(C)/N=C/c1ccc(Cl)cc1` (stereo not given), for which the growth inhibition was 29%.

With `CC(C)(C)[Si](C)(C)OCC1OC(n2cc(I)c(N)nc2=O)C(O[Si](C)(C)C(C)(C)C)C1O[Si](C)(C)C(C)(C)C` (stereo not given), the growth inhibition was 27.1%.

In the case of `O=C1C(=O)c2cc(Br)cc([N+](=O)[O-])c2-c2ccc(Br)cc21`, the growth inhibition was 95.5% (active).

For the compound `C(=NCCc1ccccc1)c1ccccc1B1OB(c2ccccc2C=NCCc2ccccc2)OB(c2ccccc2C=NCCc2ccccc2)O1`, the growth inhibition is 99.6% (active).

As for `O=[N+]([O-])c1ccc(-c2ccccc2Cl)c([N+](=O)[O-])c1`, the growth inhibition is 95.8% (active).

As to `CC12CCC(=O)C=C1CCC1C2CCC2(C)C(c3cnc[nH]3)CCC12` (stereo not given), the growth inhibition was 77% (active).

On to `COc1cccc(C2CC(C)(O)Oc3cc4c(cc32)OCO4)c1` (stereo not given), for which the growth inhibition was 33.8%.

As to `N/C(=N\N=C\c1cc(I)cc(I)c1O)NO`, the growth inhibition is 95.5% (active).

Take `Cc1ccc2nn(-c3ccc(O)cc3)nc2c1`: the growth inhibition was 50.3%.

Consider `COC(=O)C1=C(NC(=O)Nc2ccc(Cl)cc2)OC(C)(C)C1c1ccc(Cl)cc1` (stereo not given), for which the growth inhibition is 96.5% (active).

On to `CCCC/C=C\CCCCCCCCCC1=C(O)C(=O)C=C(OC)C1=O`, for which the growth inhibition was 60.9%.

As to `Cc1nn(C(=O)c2ccccc2O)c2c1C(c1ccco1)SC(N)=N2` (stereo not given), the growth inhibition is 67.5%.

Take `CC1=C(CO)C(=O)O[C@@H]([C@@H](C)[C@H]2CC[C@H]3[C@@H]4C[C@@H](O)C5=CC=CC(=O)[C@]5(C)[C@H]4CC[C@]23C)C1`: the growth inhibition was 71.2% (active).

As to `O=C(CNC(=O)Nc1ccc(NC(=O)NCC(=O)Nc2ccc(C3=NCCN3)cc2)cc1)Nc1ccc(C2=NCCN2)cc1`, the growth inhibition was 98.2% (active).

A short description of the next assay: NCI Yeast Anticancer Drug Screen. Data for the mec2-1 strain (AID 157). The note with it: S. cerevisiae mec2-1 strain, at 5.0 µM (retest, dose inferred, filed as 0.5), active compounds read high. Summed up:
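Strain: mec2-1 (DNA repair/cell cycle alteration). Compound exposure, then growth measured; inhibition expressed relative to vehicle.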
As for `CCCCCCCCCCS(=O)(=O)Nc1ccc(C(=O)NN)cc1`, the growth inhibition was 29%.

On to `ON(C(=Nc1ccc(Cl)cc1)c1ccccc1)c1ccccc1`, for which the growth inhibition is 7%.

For the compound `Cc1ccc(-c2c(N)[n+]([O-])c3ccccc3[n+]2[O-])cc1`, the growth inhibition is 32%.

As to `NC(=O)C12OC3CC(CC(C3)O1)O2`, the growth inhibition is -8%.

Turning to `C=C(C)[P+](C)(c1ccccc1)c1ccccc1`, the growth inhibition is -12%.

In the case of `CCC(C)SC1SCC2C(=O)N(C)C3(CC3C)C(=O)OCC(NC(=O)c3nc4ccccc4cc3O)C(=O)NC(C)C(=O)N(C)C1C(=O)N(C)C1(CC1C)C(=O)OCC(NC(=O)c1nc3ccccc3cc1O)C(=O)NC(C)C(=O)N2C` (stereo not given), the growth inhibition was 99% (active).

For the compound `COc1ccc2ccc(=O)oc2c1CC=C(C)C`, the growth inhibition is 13%.

For `O=c1ccn(C2OC(COC(c3ccccc3)(c3ccccc3)c3ccccc3)C(O)C2O)c(=O)[nH]1` (stereo not given), the growth inhibition is 27%.

On to `O=C1C(=O)C(Cc2ccccc2)(c2ccccc2)C(=O)N1c1ccccc1` (stereo not given), for which the growth inhibition is -3%.

With `CCC(O)C(O)(c1ccccc1)c1nc2ccccc2s1` (stereo not given), the growth inhibition was 5%.

Consider `c1ccc(-n2ncc3ccc4cccn4c32)cc1`, for which the growth inhibition is 3%.

With `O=C(c1ccc([N+](=O)[O-])cc1)C(Br)C(Br)c1ccnc2ccccc12` (stereo not given), the growth inhibition was 23%.

As for `[Cl][Sn]1([Cl])[CH2]CC[CH2][Sn]([Cl])([Cl])[CH2]CC[CH2][Sn]([Cl])([Cl])[CH2]CC[CH2][Sn]([Cl])([Cl])[CH2]CC[CH2]1`, the growth inhibition is -19%.

For `Nc1ccc(O)c(=O)cc1`, the growth inhibition is -40%.

In the case of `CC(C)c1cc(C(=O)[O-])c(O)c(C(C)C)c1.CC(C)c1cc(C(=O)[O-])c(O)c(C(C)C)c1.CC(C)c1cc(C(=O)[O-])c(O)c(C(C)C)c1.CC(C)c1cc(C(=O)[O-])c(O)c(C(C)C)c1.CC(C)c1cc(C(=O)[O-])c(O)c(C(C)C)c1.CC(C)c1cc(C(=O)[O-])c(O)c(C(C)C)c1.[Cu+2].[Mn+2].[Mn+2]`, the growth inhibition was 38%.

Regarding `CC1=C(C(=O)Nc2cccc(C(F)(F)F)c2)C(c2ccccc2F)C(C(=O)Nc2cccc(C(F)(F)F)c2)=C(C)N1`, the growth inhibition was 46%.

On to `O=C(c1ccccc1)C(C(=O)c1ccccc1)c1ccc2ccccc2n1`, for which the growth inhibition was 1%.

For the compound `NC(=S)N1N=C2c3ccccc3CC[C@H]2[C@@H]1c1cccs1`, the growth inhibition was -4%.

As for `O=CC(O)CN1CCCC1` (stereo not given), the growth inhibition was 0%.

As for `CCCCCN(CCCCC)CC(C)(C)C(O)c1ccc(OC)c2ccccc12` (stereo not given), the growth inhibition was -4%.

Take `CSC(=S)n1nc(-c2cccs2)c(N=Nc2ccccc2)c1C(F)(F)F`: the growth inhibition is -1%.

Consider `CC(O)C1CCCC[N+]1(C)C` (stereo not given), for which the growth inhibition is 5%.

On to `CCCCCCCCCCCC(=O)N(CCOC(=O)c1ccco1)CCOC(=O)c1ccco1`, for which the growth inhibition is 43%.

For `CCOC(=O)NC(=S)Nc1ccsc1`, the growth inhibition was -4%.

Consider `O=C(O)c1ccc(C(O)(c2ccccc2)c2ccccc2)cc1`, for which the growth inhibition is 11%.

Consider `N#CSCCSCc1ccc(Cl)cc1`, for which the growth inhibition was 25%.

As to `CN(/N=C\c1ccc(Cl)cc1)C(c1ccc(Cl)cc1)N(C)/N=C/c1ccc(Cl)cc1` (stereo not given), the growth inhibition is 2%.

As for `CC(C)(C)[Si](C)(C)OCC1OC(n2cc(I)c(N)nc2=O)C(O[Si](C)(C)C(C)(C)C)C1O[Si](C)(C)C(C)(C)C` (stereo not given), the growth inhibition was 9%.

With `O=C1C(=O)c2cc(Br)cc([N+](=O)[O-])c2-c2ccc(Br)cc21`, the growth inhibition was 52%.

On to `C(=NCCc1ccccc1)c1ccccc1B1OB(c2ccccc2C=NCCc2ccccc2)OB(c2ccccc2C=NCCc2ccccc2)O1`, for which the growth inhibition was 93% (active).

Turning to `O=[N+]([O-])c1ccc(-c2ccccc2Cl)c([N+](=O)[O-])c1`, the growth inhibition was -7%.

Consider `CC12CCC(=O)C=C1CCC1C2CCC2(C)C(c3cnc[nH]3)CCC12` (stereo not given), for which the growth inhibition is 36%.

`COc1cccc(C2CC(C)(O)Oc3cc4c(cc32)OCO4)c1` (stereo not given): the growth inhibition is 5%.

Turning to `N/C(=N\N=C\c1cc(I)cc(I)c1O)NO`, the growth inhibition is 1%.

Turning to `Cc1ccc2nn(-c3ccc(O)cc3)nc2c1`, the growth inhibition was 16%.

Turning to `COC(=O)C1=C(NC(=O)Nc2ccc(Cl)cc2)OC(C)(C)C1c1ccc(Cl)cc1` (stereo not given), the growth inhibition is 94% (active).

For the compound `CCCC/C=C\CCCCCCCCCC1=C(O)C(=O)C=C(OC)C1=O`, the growth inhibition was 64%.

As to `Cc1nn(C(=O)c2ccccc2O)c2c1C(c1ccco1)SC(N)=N2` (stereo not given), the growth inhibition is 11%.

In the case of `CC1=C(CO)C(=O)O[C@@H]([C@@H](C)[C@H]2CC[C@H]3[C@@H]4C[C@@H](O)C5=CC=CC(=O)[C@]5(C)[C@H]4CC[C@]23C)C1`, the growth inhibition is -24%.

With `O=C(CNC(=O)Nc1ccc(NC(=O)NCC(=O)Nc2ccc(C3=NCCN3)cc2)cc1)Nc1ccc(C2=NCCN2)cc1`, the growth inhibition was -16%.
